# Out of some 350,000 compounds screened, about 31,000 (8.9%) were called active. Not shown: some 15% with an inconclusive outcome. The call rests on the fitted dose curve; in most records, active means well fitted inhibition curve with a large enough effect; inconclusive means small, poorly fitted or top-dose-only effect; inactive means no such curve, though single readings can be large or run the other way. The full list was thinned out, with actives kept by preference.
# Target: Histone-lysine N-methyltransferase EHMT2 (Homo sapiens) (UniProt Q96KQ7)
# Assay: qHTS Assay for Inhibitors of Histone Lysine Methyltransferase G9a; further: nearly all actives have a fitted effect of over 75% in size
# Settings: G9a H3K9 monomethylation, AlphaScreen, 2 h; series mostly up to 59 µM; activity, negative = inhibition: at the top concentration
# In short: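 Quantitative HTS format: methyltransferase activity on a biotin-tagged H3K9 peptide is measured by AlphaScreen, using a rabbit anti-monomethyl-H3K9 antibody with streptavidin donor and anti-IgG acceptor beads. Final levels are 20 nM enzyme, 500 nM peptide, 20 uM SAM; 2 h RT.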
# On the % scale 0 is the no-effect control and ±100 the full control effect; potency means the concentration at half of the fitted maximal effect.
# Chain of Histone-lysine N-methyltransferase EHMT2 (Homo sapiens) (Q96KQ7 913-1193 limits assumed): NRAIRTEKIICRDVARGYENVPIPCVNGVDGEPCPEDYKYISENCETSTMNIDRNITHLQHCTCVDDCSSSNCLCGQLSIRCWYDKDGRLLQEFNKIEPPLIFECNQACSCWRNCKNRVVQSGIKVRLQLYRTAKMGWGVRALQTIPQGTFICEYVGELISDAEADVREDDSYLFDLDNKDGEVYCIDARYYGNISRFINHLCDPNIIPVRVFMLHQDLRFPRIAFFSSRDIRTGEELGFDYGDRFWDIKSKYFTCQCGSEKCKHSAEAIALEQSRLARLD
SMILES,"activity, negative = inhibition",Potency
COc1cccc(C(=O)NC2(C(F)(F)F)C(=O)Nc3c2c(=O)[nH]c(=O)n3-c2ccc(C)cc2)c1 (centres undefined),-0.967% (inactive),
Nc1nc(SCc2cccc(Br)c2)n[nH]1,,31.6 µM (active)
CCOc1cc(/C=N/NC(=O)c2cc(-c3ccccc3)nc3ccccc23)ccc1O,-41.1% [at 102 µM] (inactive),
O=C(NNC(=O)C1CCCC1)c1ccc(F)cc1,20.9% [at 102 µM] (inactive),
COc1ccc(/C=C2/C(=O)OCc3cc(OC)c(OC)cc32)c(OC)c1,20.5% (inactive),
COc1ccccc1OCc1nc2ccccc2s1,17.1% [at 12.7 µM] (inactive),
Cc1cc(C)c(NC(=O)CN2C(=O)c3cccnc3Oc3ccc(Cl)cc32)c(C)c1,4.24% (inactive),
Cc1cccc(NC(=O)CSc2nc3c([nH]c4ccccc43)c(=O)n2-c2cc(C)cc(C)c2)c1,2.1% (inactive),
CC(/C=N/NC(=O)c1ccncc1)=C\c1ccco1,2.74% (inactive),
O=C(COC(=O)CNC(=O)C1CCCCC1)NCc1ccccc1,3.72% [at 12.7 µM] (inactive),
Cc1ccc(S(=O)(=O)N(C)CC(=O)NCC(c2ccc(F)cc2)N2CCOCC2)cc1 (centres undefined),19.1% [at 12.7 µM] (inactive),
NS(=O)(=O)c1ccc(Nc2nc(-c3ccccc3)cs2)cc1,,44.7 µM (active)
CCc1nnc(NC(=O)/C=C/c2ccc(C)o2)s1,-7.08% (inactive),
FC(F)(F)Oc1ccc(NC(=S)NCc2ccccc2)cc1,9.57% [at 102 µM] (inactive),
CCOC(=O)c1ccc(NC(=O)c2csc3c2CCCCC3)cc1,-24.4% (inactive),
COC(=O)c1ccccc1NS(=O)(=O)c1ccc2c(c1)CCCN2C(C)=O,-5.09% (inactive),
Oc1ccc2nc(Cc3ccccc3)[nH]c2c1,-45.3% [at 12.7 µM] (inactive),
O=C1[C@H]2[C@@H](c3ccc(F)cc3)N3C(=O)N(c4ccc(C(F)(F)F)cc4)C(=O)[C@@]3(Cc3ccccc3)[C@H]2C(=O)N1C1CCCCC1,1.06% [at 12.7 µM] (inactive),
Cc1ccsc1C(=O)NCCc1ccco1,-0.499% [at 12.7 µM] (inactive),
COc1cc2c(cc1OC)C(c1ccc(C)o1)CC(=O)N2 (centres undefined),,20 µM (active)
C=CCOC(=O)C1=C(C)OC(N)=C(C#N)C1c1ccc(F)cc1 (centres undefined),14.3% [at 2.33 µM] (inactive),
Cc1ccc(-n2ncc3c2CC(C)(C)CC3NC(=O)CCc2cnn(C)c2)cc1 (centres undefined),12.4% [at 102 µM] (inactive),
CCOC(=O)c1c(NC(=O)CN2C(=O)NC3(CCC(C)CC3)C2=O)sc(C)c1CC (centres undefined),-0.128% (inactive),
COc1ccc(OC)c(-c2noc(N3CCN(c4cc(Cl)ccc4C)CC3)n2)c1,-5.88% (inactive),

SMILES,"activity, negative = inhibition",Potency
CCc1ccc(NC(=O)CCNS(=O)(=O)c2cccs2)cc1,23.6% [at 102 µM] (inactive),
COc1ccccc1CCNC(=O)CN1C(=O)NC2(CCCC2)C1=O,8.45% [at 0.501 µM] (inactive),
Cc1ccc(NC(=O)CSc2nc3ccccc3c3nc(CCn4cncc4C)nn23)cc1F,-31.7% (inactive),
COCCN1C(=O)C(=O)/C(=C(/O)c2ccc(S(=O)(=O)N3CCCCC3)cc2)C1c1ccc(OC)c(OC)c1 (centres undefined),81.3% [at 102 µM] (inactive),
FC(F)(F)c1nc2ccccc2nc1N/N=C/c1ccc(Cl)cc1,48.3% (inactive),
CCC(C)NC(=O)c1ccc(NC(=O)CC2SC(N3CCCCC3)=NC2=O)cc1 (centres undefined),-0.745% [at 12.7 µM] (inactive),
Cc1cc(=O)[nH]c(SCC(N)=O)c1C#N,9.52% [at 2.33 µM] (inactive),
CC1CCCC(NC(=O)c2cc(-c3ccncc3)nc3ccccc23)C1C (centres undefined),-22.5% [at 102 µM] (inactive),
C[C@@H](NC(=O)c1nc[nH]c1C(=O)N1CCN(C(=O)OC(C)(C)C)CC1)c1ccccc1,4.62% [at 2.33 µM] (inactive),
COc1ccccc1C(=O)NCCn1cc(SCc2ccccc2Cl)c2ccccc21,-3.42% (inactive),
CCCCn1c(N)c(N(CCOC)C(=O)c2cccc(S(=O)(=O)N3CCCCC3)c2)c(=O)[nH]c1=O,,50.1 µM (active)
O=C(CSc1ccccc1)Nc1cccc(S(=O)(=O)N2CCOCC2)c1,7.75% [at 12.7 µM] (inactive),
S=c1[nH]ccn1-c1ccc(Cl)cc1,,3.98 µM (active)
O=C(CN1CCN(Cc2ccccc2)CC1)NC(c1ccccc1)c1ccccc1,-128% (inactive),
CSc1nccc(NC(=O)c2ccc(C(C)(C)C)cc2)n1,15.8% [at 0.501 µM] (inactive),
COC(=O)Cc1[nH]n(-c2nc3ccccc3s2)c(=O)c1C(C)=Nc1ccc(OC)cc1,,2.82 µM (active)
COc1cccc(NC(=O)CN2C(=O)c3ccccc3Sc3ncccc32)c1,-3.8% (inactive),
COc1ccc(NC(=O)CSc2nnc(-c3ccccc3F)n2C2CC2)cc1S(N)(=O)=O,,44.7 µM (active)
Cc1nc2nc3c(cn2n1)C(=O)CC(c1ccccc1)C3 (centres undefined),,56.2 µM (active)
CCOc1cc(C(=O)OCC(=O)Nc2cccc(C)c2)ccc1OCC(=O)N1CCOCC1,24% (inactive),
COc1ccc(Br)cc1CNC(=O)c1cc(=O)[nH]c2ccc(S(=O)(=O)N3CCCC3)cc12,-3.57% (inactive),
CCOC(=O)CSc1ncc(-c2cccc(Cl)c2)cn1,115% [at 102 µM] (inactive),
COc1ccccc1C(=O)Nc1ccc(OCC(=O)N2CCCCC2)cc1,11.7% [at 2.33 µM] (inactive),
COc1ccccc1CNCc1ccc(C(=O)O)s1,-1.62% (inactive),

SMILES,"activity, negative = inhibition",Potency
CCc1ccc(-c2nn(-c3ccccc3C)cc2C(=O)N2CCN(C3CCS(=O)(=O)C3)CC2)cc1 (centres undefined),5.96% [at 12.7 µM] (inactive),
O=C1c2ccccc2C(Nc2ccc3c(c2)OCCO3)N1Cc1ccco1 (centres undefined),,39.8 µM (active)
COc1cc(C(=O)N2CCC(c3ccncc3)CC2)cc(OC)c1OC,10.3% (inactive),
CNCC(O)CN1CCN(c2ccccc2OC)CC1 (centres undefined),,50.1 µM (active)
CCOC(=O)C1CCN(C(=O)c2cccc(S(=O)(=O)N(CC)c3ccccc3)c2)CC1,-14.3% [at 12.7 µM] (inactive),
CCN1CCC(N(Cc2ccc(F)cc2)C(=O)Nc2cc(C)ccc2C)CC1,-29.4% (inactive),
CCC(C)(C)NC(=O)C(c1ccc(OC)cc1)N(C(=O)CCC(=O)Nc1cc(C)on1)c1ccc(OC)cc1OC (centres undefined),-5.95% [at 102 µM] (inactive),
CC(C)NC(=O)c1nn(-c2ccccc2F)nc1CO,-10.9% (inactive),
CC(NC(=O)C(=O)Nc1nccs1)c1ccccc1 (centres undefined),,50.1 µM (active)
O=S(=O)(c1ccc(Cl)cc1)c1nc(-c2ccco2)oc1N1CCCCC1,32.5% [at 12.7 µM] (inactive),
CCOc1ccc(NC(=O)c2ccc(NC(=O)COC(=O)c3ccc(NC(=O)CC#N)cc3)cc2)cc1,12.7% [at 2.33 µM] (inactive),
CN1C(C(=O)NCc2ccco2)CC2Cn3c(nc4ccccc43)C21 (centres undefined),16.2% [at 2.33 µM] (inactive),
COc1cccc(CNC(=O)C(=O)NCC(c2cccs2)S(=O)(=O)c2ccccc2)c1 (centres undefined),9.87% (inactive),
CCN(CC)CCNC(=O)c1cc2c(=O)oc3ccc(C)cc3c2s1,6.68% (inactive),
C=CCn1c(SCC(=O)NCc2ccccc2)nnc1-c1cc(Br)ccc1O,,10 µM (active)
COc1ccc(NC(=O)CCN2C(=O)/C(=C/c3ccc4c(c3)OCO4)SC2=S)cc1,7.02% [at 12.7 µM] (inactive),
COC(=O)c1ccccc1OCC(=O)N1CCN(c2ccc(Cl)cc2)CC1,3.66% [at 12.7 µM] (inactive),
O=C(N/N=C/c1cc(Cl)cc([N+](=O)[O-])c1O)C(O)(c1ccccc1)c1ccccc1,,28.2 µM (active)
COc1cccc(NC(=O)CN(C)C(=O)CSCc2nc3scc(-c4cccs4)c3c(=O)[nH]2)c1,-5.02% (inactive),
O=C1CCN(C(=O)Nc2ccccc2)N1,,7.94 µM (active)
COc1ccc(C2NC(=S)NC3=C2CCc2ccccc23)cc1OC (centres undefined),,0.631 µM (active)
CCOc1ccc(NC(=O)Cn2c(=O)n(CCCC(=O)NCc3ccc4c(c3)OCO4)c(=O)c3ccccc32)cc1,-29.8% (inactive),
Cn1c(-c2ccc(F)cc2)cc2onc(-c3ccccc3Cl)c2c1=O,20.7% [at 2.33 µM] (inactive),
COc1ccc(NC(=S)NCCN2CCC(C)CC2)cc1,-42.1% [at 102 µM] (inactive),

SMILES,"activity, negative = inhibition",Potency
CCOc1cc(N2CCOCC2)c(OCC)cc1NC(=O)COC(=O)[C@H](Cc1c[nH]c2ccccc12)NC(C)=O,-12.3% (inactive),
CC1CCCC(C)N1C(=O)CN1CCN(c2nc(-c3ccc(F)cc3)cs2)CC1 (centres undefined),-13.6% (inactive),
O=C(NCCc1ccc(Cl)cc1)c1ccc2nc(CCc3ccccc3)oc2c1,-0.672% (inactive),
Cc1ccc(C)c(OCCC(=O)OCC(=O)NC(=O)NCc2ccccc2)c1,-14% [at 102 µM] (inactive),
O=C(NCCc1c[nH]c2ccccc12)c1cccc(Br)c1,0.2% [at 2.33 µM] (inactive),
CCCOc1ccc(C(=O)Nc2ccc3oc(-c4cccc(Cl)c4Cl)nc3c2)cc1,-29.8% (inactive),
O=S(=O)(c1ccccc1)N1CCC(c2ccccc2)CC1,0.779% [at 2.33 µM] (inactive),
COc1ccc(NC(=O)CSc2nccn2C2CCCC2)cc1OC,9.83% (inactive),
c1ccc(-n2nnnc2-c2cccnc2)cc1,-12.2% [at 102 µM] (inactive),
CC(C)NC(=O)NC(=O)CSc1nnc(-c2ccccc2F)n1N,12.1% [at 102 µM] (inactive),
Cc1cccc(NC(=O)CN2CCCN(S(=O)(=O)c3ccc(Br)s3)CC2)c1,,39.8 µM (active)
CCCNC(=O)c1ccc(N2CCC3(CC2)CC(c2cccc(Br)c2)=NO3)c(NC(=O)c2ccco2)c1,7.48% [at 2.33 µM] (inactive),
Cc1ccc(-c2csc(NC(=O)Cn3[nH]c(=O)c4ccccc4c3=O)n2)cc1,-22.3% [at 102 µM] (inactive),
O=C(OCc1nc2ccccc2[nH]1)C1CCCCC1,33.3% (inactive),
CC(=O)Nc1ccc(C(=O)CSc2nc3ccc(C)cc3[nH]2)cc1,,7.08 µM (active)
COc1ccc(C[C@H](C(=O)O)N2C(=O)c3ccc(C(=O)O)cc3C2=O)cc1,8.45% [at 12.7 µM] (inactive),
CCOc1ccc(C(=O)Nc2ccc3nc4c(c(Nc5ccccc5OC)c3c2)CCCC4)cc1,-44% (inactive),
CCOC(=O)c1nc(-c2ccc3c(c2)OCO3)[nH]c1C,-9.21% (inactive),
COc1ccccc1NC(=O)CSc1nc2sc3c(c2c(=O)n1-c1ccccc1)CCN(C)C3,,39.8 µM (active)
COc1ccc(CCNC(=O)CCCn2c(=O)c3ccccc3n(Cc3ccc(C)cc3)c2=O)cc1OC,-28% (inactive),
Cn1ccc(=Nc2ccc(NC(=O)c3ccc(N=c4ccn(C)c5ccc([N+](=O)[O-])cc45)cc3)cc2)cc1,,15.8 µM (active)
CCCNC(=O)C1CCN(c2nc3ccc(C)cc3[nH]2)CC1,-0.986% (inactive),
